Assay outcomes as filed in PubChem BioAssay.
hcDAF-12 act – H. contortus DAF-12 activation, primary screen; HEK293 hcDAF-12 lit1-tk-luc reporter, luminescence; 0% DMSO, 100% Δ7-dafachronic acid; activation, % at 6.8 µM; 370,000 compounds, 1.4% hits; AID 652067;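 active = activation above the mean of all tested compounds plus 3 SD, cut at about 5.5% in these data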
DAX1 inh-1 – NR0B1 (DAX1) inhibition | 340,000 compounds, 0.99% hits | P51843 | HEK293 Gal4-DAX1 luciferase reporter, luminescence | inhibition, % at 6.75 µM;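 active = inhibition above the mean over all tested compounds plus 3 SD, cut at about 4.2% in these data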;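 note: inhibition shows as a rise in luminescence from relieved DAX1 repression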
Target sequence (P51843 207-470 limits assumed): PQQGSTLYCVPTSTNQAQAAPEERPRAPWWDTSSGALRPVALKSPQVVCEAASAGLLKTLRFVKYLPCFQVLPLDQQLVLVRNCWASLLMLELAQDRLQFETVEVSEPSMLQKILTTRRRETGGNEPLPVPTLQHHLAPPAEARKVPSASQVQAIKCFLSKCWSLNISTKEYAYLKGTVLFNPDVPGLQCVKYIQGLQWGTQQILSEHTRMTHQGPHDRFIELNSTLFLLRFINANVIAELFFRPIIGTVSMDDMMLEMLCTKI
DAX1 inh-2 – DAX1 (NR0B1) inhibition, primary screen. HEK293T StAR-luciferase reporter, SF-1/DAX-1 repression relief. inhibition, % at 6.8 µM. 370,000 compounds, 1.1% hits. AID 652010;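 active = inhibition above the mean over all tested compounds plus 3 SD, cut at about 3.6% in these data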;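 note: higher inhibition means more luminescence from relief of DAX-1 repression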
ssDAF-12 act – activates DAF-12 receptor from parasite S. stercoralis; HEK293 ssDAF-12/GRIP1 lit1-tk-luc reporter, luminescence; % of 3 µM dafachronic acid response; activation, % at 6.8 µM; 370,000 compounds, 1% hits;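 active = activation above the mean over all tested compounds plus 3 SD, cut at about 0.9% in these data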
AHR activator – human AHR activation; P35869; AHR-responsive luciferase reporter cells, luminescence; activation, % at 5 µM; 320,000 compounds, 2.5% hits; AID 2796; in the data active = activation above about 47%
hgDAF-12 ag – hgDAF-12 agonism, primary luciferase screen | HEK293 GAL4-hgDAF12 UAS-luciferase reporter, agonist luminescence; normalized to butyrate control | AID 687014 | activation, % at 6.8 µM | 370,000 compounds, 1.8% hits;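 active = activation above a cutoff set at the mean of all screened compounds plus 3 SD, cut at about 10% in these data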
hgDAF12 ag – confirmation of H. glycines DAF-12 agonists; shares compounds with hgDAF-12 ag; HEK293 GAL4-hgDAF12 luciferase reporter, agonist mode; percent of butyrate response; activation, % at 6.8 µM; 3,300 compounds, 80% hits;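 active = mean activation over triplicate wells above the hit cutoff derived from the earlier primary screen, cut at about 11% in these data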
LXR ag 2 – LXR-beta agonism as DAF-12 counter-screen | shares compounds with hgDAF-12 ag | HEK293 Gal4-LXR luciferase reporter, 24 h | activation, % at 6.8 µM | 3,300 tested, under 10 active | AID 743051;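 active = mean activation of the triplicate above a set limit carried over from the primary screen, none filed active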
Target sequence (P55055 whole entry, looked up, the tested form may be a part): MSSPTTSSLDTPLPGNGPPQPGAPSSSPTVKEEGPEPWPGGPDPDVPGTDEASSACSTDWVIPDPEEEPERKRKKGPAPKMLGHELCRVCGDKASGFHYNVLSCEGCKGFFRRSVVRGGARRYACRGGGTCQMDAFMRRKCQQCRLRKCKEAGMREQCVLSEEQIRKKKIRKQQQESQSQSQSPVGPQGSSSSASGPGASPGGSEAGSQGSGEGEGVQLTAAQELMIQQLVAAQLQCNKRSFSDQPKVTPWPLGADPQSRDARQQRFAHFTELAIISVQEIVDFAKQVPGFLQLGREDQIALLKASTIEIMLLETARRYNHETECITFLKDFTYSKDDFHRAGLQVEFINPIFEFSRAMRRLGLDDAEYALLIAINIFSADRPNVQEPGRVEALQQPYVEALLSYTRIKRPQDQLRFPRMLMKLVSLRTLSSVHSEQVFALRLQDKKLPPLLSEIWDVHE
Hits are given with their value; 0 = inactive; - = no result given. Hits are enriched below; roughly 5.7% of the tested compounds scored in any of these assays.

SMILES | hcDAF-12 act | DAX1 inh-1 | DAX1 inh-2 | ssDAF-12 act | AHR activator | hgDAF-12 ag | hgDAF12 ag | LXR ag 2
Cc1nn(-c2ccccc2)cc1C(=S)Nc1ccccc1 | 0 | 0 | 0 | 0 | 0 | 14 | 0 | 0
COc1ccccc1OCC(=O)Nc1nc(C)c(C)s1 | 0 | 0 | 0 | 0 | 0 | 14 | 12 | 0
COc1cc(SC)ccc1C(=O)NCCOc1ccc(F)cc1 | 0 | 0 | 0 | 0 | 0 | 17 | 0 | 0
NS(=O)(=O)c1ccc(C(=O)Nc2ccc(-c3nc4cccnc4s3)cc2)cc1 | 0 | 0 | 0 | 0 | 57 | 14 | 14 | 0
Cc1cc(/C=C2/NC(=O)N(c3ccccc3)C2=O)c(C)n1C(C)C | 0 | 0 | 0 | 0 | 0 | 0 | - | -
Cc1oc(-c2ccc(-c3ccccc3)cc2)nc1CN(C)C1CCOC1 (configuration not stated) | 0 | 0 | 0 | 0 | 0 | 16 | 14 | 0
CC1(C)NC(=O)N(CCOc2ccc([N+](=O)[O-])cc2)C1=O | 0 | 0 | 0 | 0 | 0 | 0 | - | -
CN(C)/C=N/c1nc(-c2ccc3ccccc3c2)cs1 | 0 | 5.0 | 0 | 0 | 0 | 18 | 12 | 0
COc1ccc(C(=O)COC(=O)[C@H](C)NS(=O)(=O)c2ccc(NC(C)=O)cc2)cc1OC | 0 | 0 | 0 | 0 | - | 0 | - | -
COc1ccccc1NC(=O)CSc1nnc(NC(=O)c2ccco2)s1 | 0 | 0 | 0 | 0 | 0 | 0 | - | -
O=C(NC1CCCCC1)c1cc(-c2ccccc2O)on1 | 0 | 0 | 0 | 0 | 0 | 13 | 15 | 0
COC(=O)c1cccc(NC(=O)c2onc3c2CCCC3)c1 | 6.0 | 0 | 3.8 | 0 | 0 | 17 | 18 | 0
O=C(Nc1cccnc1)c1cccc([N+](=O)[O-])c1 | 0 | 0 | 0 | 0 | 0 | 0 | - | -
CCOc1cccc2sc(N(CCCN(C)C)C(=O)c3ccc(S(=O)(=O)N(CC)Cc4ccccc4)cc3)nc12 | 0 | 0 | 0 | 0 | 0 | 0 | - | -
Cc1ccc(C)c2[nH]c(=O)c(CN(Cc3ccco3)C(=O)Nc3ccccc3)cc12 | - | 0 | - | - | 0 | - | - | -
Cc1c(NC(=O)c2ccc(Cl)c(S(=O)(=O)N3CCCCC3)c2)c(=O)n(-c2ccccc2)n1C | 0 | 0 | 0 | 0 | 0 | 0 | - | -
CCN(CC)c1ccc(Nc2nc(-c3cccnc3)cs2)cc1 | 0 | 0 | 0 | 0 | 0 | 0 | - | -
O=C(Nc1ccccc1)c1ccc(NCC2CCCO2)c([N+](=O)[O-])c1 (configuration not stated) | 0 | 0 | 0 | 0 | 0 | 0 | - | -
O=C(Nc1nc2ccccc2[nH]1)c1cccc([N+](=O)[O-])c1 | 0 | 0 | 0 | 0 | 50 | 16 | 14 | 0
CCCCC(=O)Nc1ccc(Br)cn1 | 0 | 0 | 0 | 0 | 0 | 0 | - | -
CNc1nc(-c2ccc3c(c2)CCN3C(=O)c2ccccc2C)cs1 | 0 | 0 | 0 | 0 | 0 | 21 | 15 | 0
COc1ccc([C@@H]2CC=C(C(=O)O)[C@H](c3ccc(Br)cc3)N2S(=O)(=O)c2ccccc2C)cc1 | 0 | 0 | 0 | 0 | 0 | 0 | - | -
Cc1oc2c(C)c(O)ccc2c(=O)c1-c1ccc2ccccc2n1 | 0 | 0 | 0 | 0 | 0 | 0 | - | -
Nc1cc(Cl)nc(N/N=C/c2c(O)ccc3ccccc23)n1 | 0 | 0 | 0 | 0 | 55 | 15 | 0 | 0
Cc1ccccc1NC(=O)n1ncc2cc(Cl)ccc21 | 0 | 0 | 0 | 0 | 0 | 0 | - | -
SMILES | hcDAF-12 act | DAX1 inh-1 | DAX1 inh-2 | ssDAF-12 act | AHR activator | hgDAF-12 ag | hgDAF12 ag | LXR ag 2
COc1ccccc1C(=O)NNC(=O)C(=O)Nc1ccc(C)cc1 | 0 | 0 | 0 | 0 | 0 | 0 | - | -
CNC(=O)C1=C(C)Nc2nc3ccccc3n2C1c1ccc(F)cc1 (configuration not stated) | 0 | 0 | 0 | 0 | 0 | 0 | - | -
O=C(O)c1ccc(C=NNC(=O)c2cccc3ccccc23)cc1 | 0 | 0 | 0 | 0 | - | 0 | - | -
Cc1cc(NCCCn2ccnc2)n2nc(-c3ccc(F)cc3)cc2n1 | 0 | 0 | 0 | 0 | 0 | 0 | - | -
COc1ccc(N2CCN(C(=O)c3ccccc3N(C)S(=O)(=O)c3ccccc3)CC2)cc1 | 0 | 0 | 0 | 0 | 0 | 0 | - | -
COCc1c(C#N)c(NCc2cc(OC)c(OC)c(OC)c2)nc(C)c1[N+](=O)[O-] | 0 | 0 | 0 | 0 | 0 | 0 | - | -
O=C(Nc1ccc(N2CCCCC2)cc1)c1cncc(Br)c1 | 0 | 0 | 0 | 0 | 0 | 15 | 14 | 0
Cn1nnc2cc(C(=O)Nc3ccc4ccccc4c3)ccc21 | 0 | 0 | 0 | 0 | 0 | 15 | 17 | 0
COCCOC(=O)c1[nH]c2c(c1C)C(=O)CC(c1ccc(F)cc1)C2 (configuration not stated) | 0 | 0 | 0 | 0 | 0 | 0 | - | -
COc1ccc(-c2csc(N=C(N)N)n2)cc1 | 0 | 0 | 0 | 0 | 0 | 16 | 11 | 0
CCOC(=O)/C=C/c1cccc(C)c1O | 0 | - | 4.5 | 0 | - | 14 | 12 | 0
O=C(Nc1ccc(Cl)cc1F)c1ccccc1Br | 0 | 0 | 4.4 | 0 | 0 | 15 | 14 | 0
COc1cc(C(=O)O/N=C(\N)c2ccc([N+](=O)[O-])cc2)cc(OC)c1OC | 0 | 0 | 0 | 0 | 0 | 0 | - | -
Cc1c(C(=S)Nc2ccccc2)cnn1-c1ccccc1 | 0 | 0 | 0 | 0 | 0 | 0 | - | -
CCc1ccc(NC(=S)/N=C(\N)Nc2nc(C)c3cc(CC)ccc3n2)cc1 | 0 | 0 | 0 | 0 | 0 | 0 | - | -
CCCNC(=O)c1noc2c1CCc1cc(OC)ccc1-2 | 0 | 0 | 3.8 | 0 | 0 | 16 | 13 | 0
CC(C)(CNC(=O)C1CCCC1)CNC(=O)C1CCCC1 | 0 | 0 | 0 | 0 | 0 | 0 | - | -
COc1ccc(C2CC(c3ccc4ccccc4c3)=NN2C(=O)CN2CCC(C(N)=O)CC2)cc1 (configuration not stated) | 0 | 0 | 0 | 0 | 0 | 13 | 0 | 0
O=[N+]([O-])c1ccc2nc(-c3ccccc3)[nH]c2c1 | 0 | 0 | 4.0 | 0 | 0 | 20 | 18 | 0
CC(C)OC(=O)c1nnc(Cc2ccc(Cl)cc2)o1 | 0 | 0 | 0 | 0 | 0 | 0 | - | -
O=C(Nc1ccc(N2CCCC2)cc1)c1ccc2ccccc2c1 | 0 | 0 | 0 | 0 | 0 | 16 | 12 | 0
CSCc1ccc(C(=O)Nc2cccc(C)c2C)cc1 | 0 | 0 | 0 | 1.7 | 0 | 14 | 11 | 0
COc1ccccc1C(=O)OCCc1ccccc1 | 6.2 | 0 | 0 | 0.9 | - | 17 | 11 | 0
Cc1ccc(-c2nnc(SCc3ccccc3F)o2)cc1 | 5.7 | 0 | 0 | 0 | 0 | 16 | 15 | 0
CN(C)c1ccc(/C=C2\CCCc3c2nc2ccccc2c3C(=O)O)cc1 | 5.7 | 0 | 0 | 1.6 | 0 | 13 | 13 | 0
CCCn1c(C)cc(C(=O)COc2ncnc3sccc23)c1C | 0 | 0 | 0 | 0 | 0 | 14 | 13 | 0
Cc1oc(C(C)(C)C)cc1-c1cc(NC(=O)c2ccc([N+](=O)[O-])cc2)n[nH]1 | 0 | 0 | 0 | 0 | 0 | 0 | - | -
CCOC(=O)Nc1nnc(-c2ccc(OC)cc2)s1 | 0 | 0 | 0 | 0 | 0 | 0 | - | -
